# According to PubChem BioAssay (NCI):
# The panel holds about 79,000 compounds, 15% with a hit somewhere; the sample as a whole holds those more often. Values without a mark were called inactive. Activity calls are given as the source filed them. Rule as the data show it: active = growth inhibition above about 70%; inactive = the rest. Residues, ends and D or L forms follow the SMILES beside them. *: point of attachment. CH2Cl = ClC*
# Columns and labels:
# [1] = NCI Yeast Anticancer Drug Screen. Data for the rad52 strain (AID 147);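 also: 0% = growth of vehicle-treated control cultures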; settings: S. cerevisiae rad52 mutant growth inhibition, stronger effect = higher value
# Procedure, shortened: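 Vehicle-treated cultures served as the reference for growth inhibition of compound-exposed yeast bearing a DNA repair mutation.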
# [2] = NCI Yeast Anticancer Drug Screen. Data for the wt1 strain (AID 149);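 also: 0% = growth of vehicle-treated wt1 cultures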; settings: S. cerevisiae wt1 strain (SPY 50644) growth inhibition, stronger effect = higher value
# Procedure, shortened: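 wt1 yeast, compound-treated; % growth inhibition vs vehicle control.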
# [3] = NCI Yeast Anticancer Drug Screen. Data for the rad50EPP+ strain (AID 151);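 also: 0% = growth of vehicle-treated control cultures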; settings: S. cerevisiae rad50 mutant strain, stronger effect = higher value
# Procedure, shortened: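 In this screen, rad50EPP+ yeast were exposed to compounds. Growth inhibition was scored against vehicle-treated controls.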
# [4] = NCI Yeast Anticancer Drug Screen. Data for the mgt1 strain (AID 153); settings: S. cerevisiae mgt1 mutant growth inhibition, stronger effect = higher value
# Procedure, shortened: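 mgt1 strain exposed; growth vs vehicle control recorded as inhibition.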
# [5] = NCI Yeast Anticancer Drug Screen. Data for the rad50 strain (AID 155);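 also: 0% = growth of vehicle-only cultures of the same strain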; settings: S. cerevisiae rad50 strain growth inhibition, stronger effect = higher value
# Procedure, shortened: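 Genetically altered yeast (DNA repair pathway); compound treatment; growth inhibition vs vehicle ctrl.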
# [6] = NCI Yeast Anticancer Drug Screen. Data for the mec2-1 strain (AID 157); settings: S. cerevisiae mec2-1 strain, stronger effect = higher value
# Procedure, shortened: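 Vehicle-treated cultures served as reference for growth inhibition of compound-exposed mec2-1 yeast.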
# [7] = NCI Yeast Anticancer Drug Screen. Data for the rad14 strain (AID 159);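 also: 0% = growth of vehicle-treated control cultures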; settings: S. cerevisiae rad14 strain growth inhibition, stronger effect = higher value
# Procedure, shortened: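 Test compounds were applied to a repair-deficient yeast strain. Its growth was then compared with that of cultures given vehicle alone, and inhibition was expressed relative to those controls.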
# [8] = NCI Yeast Anticancer Drug Screen. Data for the sgs1 mgt1 strain (AID 161);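 also: 0% = growth of cultures given vehicle only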; settings: S. cerevisiae sgs1 mgt1 strain, at 50.0 µM, stronger effect = higher value
# Procedure, shortened: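 Mutant yeast exposed to compound; growth scored against vehicle-only wells.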
# [9] = NCI Yeast Anticancer Drug Screen. Data for the CLN2oe strain (AID 163);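 also: 0% = growth of vehicle-only control cultures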; settings: S. cerevisiae CLN2oe strain, stronger effect = higher value
# Procedure, shortened: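 Inhibition relative to vehicle-treated yeast is reported. Cells: strain with genetic alteration in cell-cycle control, grown with compound.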
# [10] = NCI Yeast Anticancer Drug Screen. Data for the cln2 rad14 strain (AID 165);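 also: 0% = growth equal to vehicle treated cultures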; settings: S. cerevisiae cln2 rad14 strain, at 50.0 µM, stronger effect = higher value
# Procedure, shortened: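 Each compound was tested on cln2 rad14 yeast. Inhibition of growth was calculated against vehicle-exposed controls.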
# [11] = NCI Yeast Anticancer Drug Screen. Data for the bub3 strain (AID 167); settings: S. cerevisiae bub3 mutant strain, stronger effect = higher value
# Procedure, shortened: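 Yeast carrying a defined mutation is treated with each compound, and growth is compared with that of vehicle-exposed cells to give inhibition.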
# [12] = NCI Yeast Anticancer Drug Screen. Data for the wt2 strain (AID 169);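 also: 0% = growth of vehicle-treated yeast cultures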; settings: S. cerevisiae wt2 strain growth inhibition, stronger effect = higher value
# Procedure, shortened: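 Inhibition of yeast growth was determined after compound treatment, normalised to controls receiving only vehicle.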
# [13] = NCI Yeast Anticancer Drug Screen. Data for the mlh1 strain (AID 171);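 also: 0% = growth of vehicle-treated control cultures of the same strain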; settings: S. cerevisiae mlh1 strain growth inhibition, stronger effect = higher value
# Procedure, shortened: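 Vehicle-normalised growth inhibition of a repair- or checkpoint-altered yeast strain following compound treatment.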
# [14] = NCI Yeast Anticancer Drug Screen. Data for the sgs1 strain (AID 173);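 also: 0% = growth of vehicle-only control cultures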; settings: S. cerevisiae sgs1 mutant, stronger effect = higher value
# Procedure, shortened: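 Screen format: yeast with repair or checkpoint alterations, compound exposure, growth read relative to vehicle.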
# [15] = NCI Yeast Anticancer Drug Screen. Data for the mlh1 rad18 strain (AID 175); settings: S. cerevisiae mlh1 rad18 strain growth inhibition; at 50.0 µM; stronger effect = higher value
# Procedure, shortened: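 Vehicle-treated cultures served as the reference for growth inhibition in a yeast strain carrying DNA damage repair alterations exposed to each compound.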
# [16] = NCI Yeast Anticancer Drug Screen. Data for the rad18 strain (AID 177); settings: S. cerevisiae rad18 mutant growth inhibition, stronger effect = higher value
# Procedure, shortened: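 Test articles were incubated with altered yeast defective in DNA damage repair. Results are given as inhibition of growth versus vehicle.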
structure (smiles),measurement,setting,value
CC(=O)NC(CC(C)C)C(=O)NC(Cc1ccccc1)C(=O)CCl (stereo not drawn) (Ac-Leu-Phe-CH2Cl; configuration not given here),growth inhibition,[1]; at 1.2 µM,-3%
same,growth inhibition,[1]; at 3.7 µM,1%
same,growth inhibition,[1]; at 11.0 µM,9%
same,growth inhibition,[1]; at 33.0 µM,27%
same,growth inhibition,[1]; at 100.0 µM,74% (active)
same,growth inhibition,[2]; at 1.2 µM,-2%
same,growth inhibition,[2]; at 3.7 µM,-5%
same,growth inhibition,[2]; at 11.0 µM,-5%
same,growth inhibition,[2]; at 33.0 µM,-4%
same,growth inhibition,[2]; at 100.0 µM,37%
same,growth inhibition,[3]; at 1.2 µM,-3%
same,growth inhibition,[3]; at 3.7 µM,-4%
same,growth inhibition,[3]; at 11.0 µM,-1%
same,growth inhibition,[3]; at 33.0 µM,9%
same,growth inhibition,[3]; at 100.0 µM,52%
same,growth inhibition,[4]; at 1.2 µM,-5%
same,growth inhibition,[4]; at 3.7 µM,-5%
same,growth inhibition,[4]; at 11.0 µM,-6%
same,growth inhibition,[4]; at 33.0 µM,-2%
same,growth inhibition,[4]; at 100.0 µM,83% (active)
same,growth inhibition,[5]; at 1.2 µM,-3%
same,growth inhibition,[5]; at 3.7 µM,1%
same,growth inhibition,[5]; at 11.0 µM,6%
same,growth inhibition,[5]; at 33.0 µM,25%
same,growth inhibition,[5]; at 50.0 µM,7.1%
same,growth inhibition,[5]; at 100.0 µM,77% (active)
same,growth inhibition,[6]; at 1.2 µM,-4%
same,growth inhibition,[6]; at 3.7 µM,0%
same,growth inhibition,[6]; at 11.0 µM,3%
same,growth inhibition,[6]; at 33.0 µM,21%
same,growth inhibition,[6]; at 50.0 µM,33.4%
same,growth inhibition,[6]; at 100.0 µM,85% (active)
same,growth inhibition,[7]; at 1.2 µM,-5%
same,growth inhibition,[7]; at 3.7 µM,-4%
same,growth inhibition,[7]; at 11.0 µM,-2%
same,growth inhibition,[7]; at 33.0 µM,3%
same,growth inhibition,[7]; at 100.0 µM,36%
same,growth inhibition,[8],46.9%
same,growth inhibition,[9]; at 1.2 µM,-8%
same,growth inhibition,[9]; at 3.7 µM,-7%
same,growth inhibition,[9]; at 11.0 µM,-8%
same,growth inhibition,[9]; at 33.0 µM,-2%
same,growth inhibition,[9]; at 100.0 µM,51%
same,growth inhibition,[10],-31.9%
same,growth inhibition,[11]; at 1.2 µM,-1%
same,growth inhibition,[11]; at 3.7 µM,-2%
same,growth inhibition,[11]; at 11.0 µM,-4%
same,growth inhibition,[11]; at 33.0 µM,6%
same,growth inhibition,[11]; at 50.0 µM,53.7%
same,growth inhibition,[11]; at 100.0 µM,84% (active)
same,growth inhibition,[12]; at 1.2 µM,-4%
same,growth inhibition,[12]; at 3.7 µM,-3%
same,growth inhibition,[12]; at 11.0 µM,-2%
same,growth inhibition,[12]; at 33.0 µM,-1%
same,growth inhibition,[12]; at 100.0 µM,71% (active)
same,growth inhibition,[13]; at 1.2 µM,-4%
same,growth inhibition,[13]; at 3.7 µM,-3%
same,growth inhibition,[13]; at 11.0 µM,-1%
same,growth inhibition,[13]; at 33.0 µM,5%
same,growth inhibition,[13]; at 100.0 µM,77% (active)
same,growth inhibition,[14]; at 1.2 µM,-3%
same,growth inhibition,[14]; at 3.7 µM,-4%
same,growth inhibition,[14]; at 11.0 µM,1%
same,growth inhibition,[14]; at 33.0 µM,15%
same,growth inhibition,[14]; at 100.0 µM,75% (active)
same,growth inhibition,[15],40.3%
same,growth inhibition,[16]; at 1.2 µM,-3%
same,growth inhibition,[16]; at 3.7 µM,-2%
same,growth inhibition,[16]; at 11.0 µM,3%
same,growth inhibition,[16]; at 33.0 µM,9%
same,growth inhibition,[16]; at 100.0 µM,72% (active)
O=NN(CCCl)C(=O)NCCCl,growth inhibition,[1]; at 1.2 µM,0%
same,growth inhibition,[1]; at 3.7 µM,1%
same,growth inhibition,[1]; at 11.0 µM,6%
same,growth inhibition,[1]; at 33.0 µM,13%
same,growth inhibition,[1]; at 100.0 µM,51%
same,growth inhibition,[2]; at 1.2 µM,-1%
same,growth inhibition,[2]; at 3.7 µM,-2%
same,growth inhibition,[2]; at 11.0 µM,-1%
same,growth inhibition,[2]; at 33.0 µM,0%
same,growth inhibition,[2]; at 100.0 µM,-16%
same,growth inhibition,[3]; at 1.2 µM,-3%
same,growth inhibition,[3]; at 3.7 µM,-1%
same,growth inhibition,[3]; at 11.0 µM,5%
same,growth inhibition,[3]; at 33.0 µM,30%
same,growth inhibition,[3]; at 100.0 µM,76% (active)
same,growth inhibition,[4]; at 1.2 µM,-3%
same,growth inhibition,[4]; at 3.7 µM,-2%
same,growth inhibition,[4]; at 11.0 µM,0%
same,growth inhibition,[4]; at 33.0 µM,2%
same,growth inhibition,[4]; at 100.0 µM,3%
same,growth inhibition,[5]; at 1.2 µM,0%
same,growth inhibition,[5]; at 3.7 µM,0%
same,growth inhibition,[5]; at 11.0 µM,6%
same,growth inhibition,[5]; at 33.0 µM,15%
same,growth inhibition,[5]; at 50.0 µM,35.6%
same,growth inhibition,[5]; at 100.0 µM,53%
same,growth inhibition,[6]; at 1.2 µM,-2%
same,growth inhibition,[6]; at 3.7 µM,0%
same,growth inhibition,[6]; at 11.0 µM,1%
same,growth inhibition,[6]; at 33.0 µM,4%
same,growth inhibition,[6]; at 50.0 µM,-4.3%
same,growth inhibition,[6]; at 100.0 µM,15%
same,growth inhibition,[7]; at 1.2 µM,-2%
same,growth inhibition,[7]; at 3.7 µM,1%
same,growth inhibition,[7]; at 11.0 µM,3%
same,growth inhibition,[7]; at 33.0 µM,3%
same,growth inhibition,[7]; at 100.0 µM,11%
same,growth inhibition,[8],6.75%
same,growth inhibition,[9]; at 1.2 µM,-10%
same,growth inhibition,[9]; at 3.7 µM,-5%
same,growth inhibition,[9]; at 11.0 µM,-6%
same,growth inhibition,[9]; at 33.0 µM,-5%
same,growth inhibition,[9]; at 100.0 µM,0%
same,growth inhibition,[10],2.3%
same,growth inhibition,[11]; at 1.2 µM,2%
same,growth inhibition,[11]; at 3.7 µM,-2%
same,growth inhibition,[11]; at 11.0 µM,0%
same,growth inhibition,[11]; at 33.0 µM,-6%
same,growth inhibition,[11]; at 50.0 µM,-10.8%
same,growth inhibition,[11]; at 100.0 µM,3%
same,growth inhibition,[12]; at 1.2 µM,-3%
same,growth inhibition,[12]; at 3.7 µM,-3%
same,growth inhibition,[12]; at 11.0 µM,-3%
same,growth inhibition,[12]; at 33.0 µM,0%
same,growth inhibition,[12]; at 100.0 µM,3%
same,growth inhibition,[13]; at 1.2 µM,-1%
same,growth inhibition,[13]; at 3.7 µM,-2%
same,growth inhibition,[13]; at 11.0 µM,-2%
same,growth inhibition,[13]; at 33.0 µM,1%
same,growth inhibition,[13]; at 100.0 µM,8%
same,growth inhibition,[14]; at 1.2 µM,-2%
same,growth inhibition,[14]; at 3.7 µM,-1%
same,growth inhibition,[14]; at 11.0 µM,1%
same,growth inhibition,[14]; at 33.0 µM,10%
same,growth inhibition,[14]; at 100.0 µM,33%
same,growth inhibition,[15],43%
same,growth inhibition,[16]; at 1.2 µM,4%
same,growth inhibition,[16]; at 3.7 µM,13%
same,growth inhibition,[16]; at 11.0 µM,45%
same,growth inhibition,[16]; at 33.0 µM,85% (active)
same,growth inhibition,[16]; at 100.0 µM,94% (active)
